Screening data from PubChem BioAssay.
Only some compounds are listed: those with a hit (about 11% of all), similar ones and a draw of the others.
HEK293 tox – kills HEK 293 cells | HEK 293 viability, ATP luminescence (CellTiter-Glo), 48-72 h | Potency, µM (titrated, usually from 115 µM), without a hit: at the top dose activity change, negative = cytotoxicity, hits mostly inhibitors | hit rate 6.6% among 94,000 | AID 1345083; also: % is scaled to controls: 0 for no effect and ±100 for the full control effect; nearly all actives have a fitted effect of over 60% in size
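HEK 293 seeded at 250 cells/well receive compound via pintool. After 48 or 72 hr at 37 degree Celsius, 5% CO2 and 95% humidity, CellTiter-Glo is dispensed and luminescence read following 10 min at room temperature.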
NIH3T3 tox – kills NIH 3T3 cells; NIH 3T3 viability, CellTiter-Glo ATP luminescence, 48-72 h; Potency, µM (highest dose often 96.7 µM), without a hit: top-dose activity change, negative = cytotoxicity, actives largely listed as inhibitors; hit rate 4.3% among 94,000; AID 1345082; also: % is scaled to controls: 0 for no effect and ±100 for the full control effect; nearly all actives have a fitted effect of over 55% in size
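Viability of NIH 3T3 cells after 48 or 72 hr compound treatment at 37 °C was assessed by CellTiter-Glo, with luminescence imaged following a 10 min room-temperature step.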
NPR1 antag – human Npr1 receptor antagonism; AID 1347048; hit rate 1.6% among 76,000; HEK293 hNpr1 GloSensor cGMP, ANP-stimulated luminescence; P16066; Potency, µM (titrated, usually from 46.3 µM), for inactives: at the top dose activity change, negative = inhibition, usual class: inhibitors; calls by dose curve; also: % is scaled to controls: 0 for no effect and ±100 for the full control effect; nearly all actives have a fitted effect of over 60% in size
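Compound pre-incubated 30 min at room temperature on GloSensor-loaded HEK293 cells stably carrying hNpr1 and the pGS-40F cGMP biosensor. Stimulation uses hNppA at 0.1 nM final; luminescence is taken at baseline and 20 min post-agonist.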
FLuc inh-1 – inhibitors of firefly (Photinus pyralis) luciferase; Potency, µM (series often up to 115 µM), most hits filed as inhibitors; P08659; purified P. pyralis luciferase, luminescence, biochemical; hit rate 2.5% among 76,000; also: % is scaled to controls: 0 for no effect and ±100 for the full control effect; nearly all actives have a fitted effect of over 65% in size
Target sequence (P08659 whole entry, looked up): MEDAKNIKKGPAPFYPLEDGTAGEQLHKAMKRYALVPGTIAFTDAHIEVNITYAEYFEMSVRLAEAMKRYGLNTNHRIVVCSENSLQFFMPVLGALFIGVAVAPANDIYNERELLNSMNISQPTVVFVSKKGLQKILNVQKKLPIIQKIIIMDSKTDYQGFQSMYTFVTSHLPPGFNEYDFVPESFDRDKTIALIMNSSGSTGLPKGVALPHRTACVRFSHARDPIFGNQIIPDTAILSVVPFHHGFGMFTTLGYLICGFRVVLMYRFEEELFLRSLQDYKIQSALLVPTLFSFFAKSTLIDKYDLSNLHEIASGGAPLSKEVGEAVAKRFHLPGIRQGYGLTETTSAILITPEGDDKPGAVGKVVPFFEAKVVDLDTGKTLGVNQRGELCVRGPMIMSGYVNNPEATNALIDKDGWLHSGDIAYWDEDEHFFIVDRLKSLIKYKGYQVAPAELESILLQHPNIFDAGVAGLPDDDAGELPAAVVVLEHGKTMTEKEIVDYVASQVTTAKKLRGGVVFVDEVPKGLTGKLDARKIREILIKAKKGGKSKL
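Luminescence read by CCD imaging after purified firefly luciferase (10nM final) was added to substrate buffer holding 10uM D-luciferin and 10uM ATP, pH 7.5, pre-dosed with compound.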
FLuc SDR -ATP – binders stabilizing firefly luciferase, without ATP; Potency, µM (series often up to 32.7 µM), for inactives: at the highest dose activation (signal gain), most hits filed as activators; Purified FLuc-C-HiBiT, Nano-Glo HiBiT luminescence, no ATP; hit rate 7.8% among 1,300; AID 1963318; shares compounds with FLuc inh-1; also: nearly all actives have a fitted effect of over 55% in size
FLuc SDR ATP – binders stabilizing firefly luciferase, plus ATP; shares compounds with FLuc inh-1; purified FLuc-C-HiBiT + ATP, HiBiT complementation luminescence; Potency, µM (doses to about 32.7 µM), for inactives: top-dose activation (gain of signal), usual class: activators; hit rate 8.7% among 1,300; AID 1963319;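 also: signal reports ligand binding via conformational change of the enzyme rather than luciferase catalysis; % of control where 0% means no effect; nearly all actives have a fitted effect of over 55% in size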
FLuc inh-2 – inhibitors of firefly luciferase enzymatic activity; shares compounds with FLuc inh-1; purified FLuc-C-HiBiT enzyme, luciferin luminescence; AID 1963320; Potency, µM (top dose mostly 32.7 µM), inactives show at the top dose activity change, negative = inhibition, hits mostly inhibitors; hit rate 42% among 1,300; also: % is scaled to controls: 0 for no effect and ±100 for the full control effect; nearly all actives have a fitted effect of over 70% in size
The depositor's hits bear a star; i = inactive; ? = inconclusive; / = not tested or not shown; [ ] = remark or other dose. Unless noted, calls follow the shape of the dose curve; as a rule, active = well fitted curve in the direction sought with a large enough effect; inconclusive = small, poorly fitted or top-dose-only effect, or another doubt; inactive = no such curve, though single readings can be large; an effect the other way counts as inactive or inconclusive. Potency is read from the fitted curve at half-maximal effect.

SMILES	HEK293 tox	NIH3T3 tox	NPR1 antag	FLuc inh-1	FLuc SDR -ATP	FLuc SDR ATP	FLuc inh-2
O=C(COc1ccccc1)N1CCC2(CC1)NC(=O)N(c1ccccc1Cl)N2	?	?	1%	i	/	/	/
Cc1cc(C)n(CCC(=O)N[C@@H]2CN(Cc3ccccc3)C[C@H]2CN(C)C)n1	4%	4%	-2%	i	/	/	/
Cc1ccccc1CN1CC[C@H](c2nc3ccc(F)cc3[nH]2)C1	35µM*	?	?	14µM*	12%[49.3 µM]	10%[49.3 µM]	?
CCc1ccc(C(=O)Nc2ccc3c(N4CCOCC4)ncnc3c2)cc1	?	8.9µM*	2%	10µM*	?	?	7.9µM*
Cc1nnc2ccc(N3CCCC(NC(=O)C4CC4)C3)nn12 (centres undefined)	4%[172 µM]	-11%[138 µM]	/	/	/	/	/
O=C(Nc1nccs1)C1CC(=O)N(c2n[nH]c3cccc(F)c23)C1 (centres undefined)	?	?	-1%	i	/	/	/
C=CCn1cc(CN2CCOc3c(O)cc(-c4cccc(Cl)c4)cc3C2)cn1	?	?	-18%	i	/	/	/
COc1ccc(C(=O)N2CCC(N3C(=O)c4c(c(C)nn4-c4ccccc4)C3C(C)C)CC2)cc1 (centres undefined)	-13%	-27%	/	/	/	/	/
O=C(CSc1nnc2[nH]c(=O)cc(-c3ccccc3)n12)Nc1ccc(OC(F)(F)F)cc1	/	/	/	/	20%	15%	7µM*
CC(C)(C)CN1CCNc2cc(Nc3ccccc3)ncc2C1	?	50µM*	?	2.2µM*	?	17%[49.3 µM]	7.2µM*
COCCN1CCC2(CCC1=O)CCN(C(=O)Nc1cc(OC)ccc1OC)CC2	i	-11%	/	/	/	/	/
COc1ccc(OC)c(CN2CCCn3nc(C)c(-c4cccnc4N4CCOCC4)c32)c1	-29%	?	-18%	i	/	/	/
Cc1ccccc1S(=O)(=O)N1CCC(n2cnnc2-c2ccccc2)CC1	-1%	-18%	5%	i	/	/	/
O=C1CC[C@@H](CN(Cc2ccncc2)C(=O)c2ccc3nccn3c2)N1	1%	-3%	-18%	i	/	/	/
COc1cccc(-c2nn(-c3ccccc3)c(OC(C)=O)c2-c2ccc(NC(=O)C3CCCC3)cc2)c1	?	?	-17%	i	/	/	/
CC(NC(=O)NC1CCN(Cc2ccc(-c3ccsc3)cc2)C1)c1ccccc1 (centres undefined)	-2%	-23%	/	/	/	/	/
COCCN1C(=O)c2ccccc2C(C(=O)Nc2nc3ccccc3s2)C12CCCC2 (centres undefined)	6%	-5%	-3%	i	/	/	/
CCNC(=O)N[C@@H]1C=C[C@@H](c2c(C)nn(-c3ccc(F)cc3)c2C)C1	89µM*	?	20µM*	6.3µM*	26%[49.3 µM]	?	?
COc1cccc(-c2nc(N3CCOCC3)cc3c2CN(Cc2ccccc2)C3=O)c1OC	?	-22%	1%	i	/	/	/
CC(C)N1CC[C@H](CO)[C@H](NC(=O)C2CC2)C1	-9%	-10%	4%	i	/	/	/
CCn1c(C2CCN(S(=O)(=O)c3ccc(C)cc3)CC2)nn(C)c1=O	-7%	-29%	/	/	/	/	/
Cc1cccc(C)c1-c1nnc2ccc(C(=O)NCc3ccccc3)cn12	-23%[172 µM]	?	/	/	/	/	/
Cc1noc(C)c1CC(=O)NCCc1noc(-c2cccnc2)n1	-4%	i	0%	i	/	/	/
COc1ccc(CC(=O)Nc2ccc(-c3nc4ccccc4s3)cc2Cl)cc1	/	/	/	/	16%	13%	-11%
CO[C@H]1C(=O)N(C)C2(CCN(C(=O)OCc3ccccc3)CC2)[C@@H]1C(=O)Nc1ccccc1	?	-18%	/	/	/	/	/
SMILES	HEK293 tox	NIH3T3 tox	NPR1 antag	FLuc inh-1	FLuc SDR -ATP	FLuc SDR ATP	FLuc inh-2
CC(=O)N1CCN(C(=O)C2CCc3nnc(C4CCN([S+](=O)([O-])c5ccccc5Cl)CC4)n32)CC1 (centres undefined)	-12%	-11%	/	/	/	/	/
CCc1ccc(CN2CCCC(CNC(=O)c3cccc(OC)c3OC)C2)o1 (centres undefined)	?	-3%	6%	i	/	/	/
CC1=C[C@@H](CNC(=O)c2ccncc2)[C@H](C(C)C)C[C@H]1CC(=O)N1CCOCC1	-11%[172 µM]	-2%[138 µM]	?	13µM*	10%[49.3 µM]	14%[49.3 µM]	-13%[49.3 µM]
Cc1noc2c(-c3cccnc3NCc3cccnc3)cc(-c3ccccc3)nc12	?	?	6%[70.6 µM]	i	/	/	/
CCC1c2nccn2CCCN1C(=O)COc1cccc(C)c1 (centres undefined)	-15%	-9%	0%	i	/	/	/
CC1=C[C@@H](CNC(=O)COc2ccccc2)[C@H](C(C)C)C[C@H]1CC(=O)NCCN1CCOCC1	-18%	-20%	-2%	i	/	/	/
CN(C)C(=O)c1ccc(-c2cccc(-c3ccn(CC4CC4)n3)c2)o1	?	?	?	7.1µM*	24%	?	7.9µM*
